{"source": "PubChem BioAssay AID1851", "about": "(National Center for Advancing Translational Sciences (NCATS), 2009)", "note": "In all, about 16,000 compounds went through this assay and about 5,100 (32%) were called active. About 25% were inconclusive and are not listed. The list shows a part of the results. Values without a mark were called inactive. Calls come from the whole dose curve; as a rule, active = well fitted curve in the direction sought with a large enough effect; inconclusive = small, poorly fitted or top-dose-only effect, or effect the other way; inactive = no such curve, though single readings can be large or run the other way. % is set by controls: 0 for no effect and ±100 for the full control effect."}
{"biological_target": "Cytochrome P450 3A4 (Homo sapiens) (UniProt P08684)", "sequence (P08684 whole entry, looked up)": "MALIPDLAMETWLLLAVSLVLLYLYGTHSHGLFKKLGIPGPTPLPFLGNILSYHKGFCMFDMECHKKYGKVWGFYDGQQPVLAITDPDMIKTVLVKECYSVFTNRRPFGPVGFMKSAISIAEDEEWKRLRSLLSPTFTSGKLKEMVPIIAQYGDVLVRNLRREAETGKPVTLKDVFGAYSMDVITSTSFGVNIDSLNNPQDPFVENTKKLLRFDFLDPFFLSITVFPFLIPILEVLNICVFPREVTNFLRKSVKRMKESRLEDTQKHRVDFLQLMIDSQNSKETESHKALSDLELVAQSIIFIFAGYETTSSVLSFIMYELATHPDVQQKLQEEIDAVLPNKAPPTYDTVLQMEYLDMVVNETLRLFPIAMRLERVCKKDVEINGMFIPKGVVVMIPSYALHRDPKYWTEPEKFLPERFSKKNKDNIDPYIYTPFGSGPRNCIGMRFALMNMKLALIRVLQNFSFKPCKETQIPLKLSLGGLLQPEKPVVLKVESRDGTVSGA", "experiment": "Cytochrome panel assay with activity outcomes", "details": "recombinant CYP, pro-luciferin dealkylation, luminescence, p450-cyp3a4; series mostly up to 57.1 µM"}
{"smiles": "O=C(NCCN1CCN(C(=O)C(c2ccccc2)c2ccccc2)CC1)C(=O)Nc1ccccc1", "AC50": "inactive"}
{"smiles": "CN1CCc2c(sc3c2c(=O)n(-c2ccccc2)c2nncn32)C1", "AC50": "inactive"}
{"smiles": "COc1cccc(Cn2c(=O)c(-c3cccs3)nc3cncnc32)c1", "AC50": "5.01 µM (active)"}
{"smiles": "Cn1c(=O)c2[nH]c(/N=N\\N3CCN(CCO)CC3)nc2n(C)c1=O", "activity, negative = inhibition": "-17% [at 11.4 µM]"}
{"smiles": "CC(=O)Nc1ccc(S(=O)(=O)NCC2CCC(C(=O)N3CCN(c4ccccn4)CC3)CC2)cc1", "note": "(stereo not drawn)", "AC50": "12.6 µM (active)"}
{"smiles": "CCCCOc1ccc(CNn2c(C)nc3ccccc3c2=O)cc1", "AC50": "1.58 µM (active)"}
{"smiles": "Clc1ccc(CSC2=NCCN2)cc1Cl", "activity, negative = inhibition": "-8.56% [at 11.4 µM]"}
{"smiles": "N[C@H](C(=O)O)C1[C@H](C(=O)O)[C@H]1C(=O)O", "note": "(stereo partly drawn)", "AC50": "inactive"}
{"smiles": "Cc1ccccc1-c1cc(C(=O)Nc2nc3c(s2)CCCC3)c2ccccc2n1", "AC50": "3.16 µM (active)"}
{"smiles": "CCOc1ccc(C(Nc2ccc(C)cc2)P2(=O)OCC(C)(C)CO2)cc1", "note": "(stereo not drawn)", "AC50": "3.98 µM (active)"}
{"smiles": "Nc1nonc1-c1noc(CCCN2C(=O)c3ccccc3C2=O)n1", "AC50": "7.94 µM (active)"}
{"smiles": "Nc1c(OCC(=O)O)ccc2cc(S(=O)(=O)O)ccc12", "activity, negative = inhibition": "-9.68% [at 11.4 µM]"}
{"smiles": "COCC(=O)N1CCC2(CC1)CN(C(=O)Nc1ccc(OC)cc1)C2", "AC50": "inactive"}
{"smiles": "Cc1noc(C)c1-c1nccc(N2CCN(C)CC2)n1", "AC50": "inactive"}
{"smiles": "O=C(Nc1cccc(F)c1)N1CCC2(CC1)CCN(C(=O)c1cnccn1)CC2", "AC50": "inactive"}
{"smiles": "COc1cccc([C@H]2Oc3ccc(OC)cc3/C(=N\\OC[C@@H](O)[C@@H]3O[C@@H]4OC(C)(C)O[C@@H]4[C@H]3O)[C@@H]2O)c1", "AC50": "3.98 µM (active)"}
{"smiles": "CCn1cc(C(=O)NCC(=O)OC)c2cc(OC)c(OC)cc2c1=O", "AC50": "inactive"}
{"smiles": "O=c1c(-c2ccc(F)cc2)nc2cnc(N3CCNCC3)nc2n1Cc1ccc(F)cc1", "AC50": "7.94 µM (active)"}
{"smiles": "CCNc1ccc(Br)cc(C(=O)/C=C/c2ccc3c(c2)OCO3)c1=O", "AC50": "17.8 µM (active)"}
{"smiles": "COc1cc(C(=O)OC(C)C(=O)Nc2ccc3c(c2)OCO3)ccc1OCc1c(C)noc1C", "note": "(stereo not drawn)", "AC50": "0.631 µM (active)"}
{"smiles": "CCOC(=O)N/N=C1/C[C@@H](O)[C@@H](O)[C@@H]2[C@@H]3C(=O)N(CC)C(=O)[C@H]3CC[C@H]12", "activity, negative = inhibition": "-6.5% [at 11.4 µM]"}
{"smiles": "CCOc1ccc(N(CC(=O)NCc2ccc(OC)cc2)S(=O)(=O)c2c(C)noc2C)cc1", "AC50": "0.631 µM (active)"}
{"smiles": "CN(C)CCOC(=O)[C@@H](c1ccccc1)C1(O)CCCC1", "AC50": "inactive"}
{"smiles": "O=C(Nc1ccc(-c2cc3ccccc3oc2=O)c(Cl)c1)c1cccnc1", "AC50": "inactive"}
{"smiles": "Cc1ccnc(NS(=O)(=O)c2ccc(N)cc2)n1", "AC50": "inactive"}
{"smiles": "CC(=O)OCC(=O)[C@@]1(O)CC[C@@H]2[C@H]3CCC4=CC(=O)CC[C@]4(C)[C@]3(F)[C@@H](O)C[C@@]21C", "AC50": "inactive"}
{"smiles": "CN(C)CC[C@H](c1ccc(Br)cc1)c1ccccn1", "AC50": "inactive"}
{"smiles": "Cc1ccc(CNC(=O)C2CCCN2C(=O)NCc2ccccc2)cc1", "note": "(stereo not drawn)", "AC50": "3.55 µM (active)"}
{"smiles": "Cc1cc(NC(=O)COC(=O)c2ccc(S(=O)(=O)N3CCCc4ccccc43)cc2)no1", "AC50": "0.891 µM (active)"}
{"smiles": "CCC/C=C(\\CCC)C(NC(=O)c1cccs1)c1ccc(C(F)(F)F)cc1", "note": "(stereo not drawn)", "AC50": "2.51 µM (active)"}
{"smiles": "O=C(Nc1ccc(N2CCCCC2)cc1)c1cncc(Br)c1", "AC50": "1.41 µM (active)"}
{"smiles": "c1cncc(-c2nnc3n2C2(CCCCC2)Cc2ccccc2-3)c1", "AC50": "1 µM (active)"}
{"smiles": "Cc1nc(CN2CCCCC2)c(O)c(=O)[nH]1", "activity, negative = inhibition": "-5.47% [at 11.4 µM]"}
{"smiles": "COc1cc(CNC2CCCC2)cc(Cl)c1OCc1ccccc1Cl", "AC50": "5.62 µM (active)"}
{"smiles": "c1ccc(CNc2ncncc2-c2cccnc2)cc1", "AC50": "1.26 µM (active)"}
{"smiles": "COn1c(SCc2ccc(C)cc2C)nc2ccccc2c1=O", "AC50": "12.6 µM (active)"}
{"smiles": "O=C(/C=C/c1ccco1)NC(=S)Nc1ccc(N2CCOCC2)c(Cl)c1", "activity, negative = inhibition": "12.4% [at 2.29 µM]"}
{"smiles": "O=C1C(SCCO)=C(SCCO)C(=O)c2ccccc21", "AC50": "25.1 µM (active)"}
{"smiles": "CC(=O)c1sc(N)c(C(=O)OC(C)C)c1C", "AC50": "inactive"}
{"smiles": "C=CCNC(=O)c1ccc2nc(-c3ccccc3)c(-c3ccccc3)nc2c1", "AC50": "7.08 µM (active)"}
{"smiles": "CN(c1ccccc1)c1nc(-n2ccnc2)nc(-n2ccnc2)n1", "AC50": "0.891 µM (active)"}
{"smiles": "COc1ccc(NC(C)=O)cc1NC(=O)CN1CCN(C2c3ccccc3-c3ccccc32)CC1", "AC50": "10 µM (active)"}
{"smiles": "Cn1nc(C(F)(F)F)c(C(=O)Nc2ccc(F)cc2F)c1Sc1ccc(C(F)(F)F)cc1", "AC50": "12.6 µM (active)"}
{"smiles": "CCCN(C(=O)Cc1nc(N)n[nH]1)C1(C(=O)Nc2ccccc2C)CCCCC1", "AC50": "1.12 µM (active)"}
{"smiles": "COc1c(/C=N/Nc2nc(N3CCCCC3)nc(N3CCCCC3)n2)cccc1[N+](=O)[O-]", "AC50": "3.98 µM (active)"}
{"smiles": "c1ccc(CNc2ncnc3ccc(-c4ccc5c(c4)OCO5)cc23)cc1", "AC50": "2 µM (active)"}
{"smiles": "CCCCNC(=O)CN1C(=O)NC2(CCCc3ccccc32)C1=O", "note": "(stereo not drawn)", "AC50": "inactive"}
{"smiles": "COc1cc(-c2nc3ccccn3c2/N=C/c2ccccc2)ccc1O", "AC50": "7.08 µM (active)"}
{"smiles": "CC(C)[C@@H]1NC(=O)[C@H](CCCCN)NC(=O)[C@H](Cc2c[nH]c3ccccc23)NC(=O)[C@H](Cc2ccc(O)cc2)NC(=O)[C@H](C)N(C)C(=O)[C@H](Cc2ccccc2)NC1=O", "AC50": "3.98 µM (active)"}
{"smiles": "CC(=O)c1cccc(NS(=O)(=O)c2ccc(N/C=C\\C(=O)c3ccc(F)cc3)cc2)c1", "AC50": "0.708 µM (active)"}
{"smiles": "Cc1cnc(CNc2ncnc3ccc(-c4cccc(C#N)c4)cc23)cn1", "AC50": "3.16 µM (active)"}
{"smiles": "COCCCN1C(=O)C(=O)/C(=C(/O)c2ccc(OC(C)C)c(C)c2)C1c1ccncc1", "note": "(stereo not drawn)", "AC50": "inactive"}
{"smiles": "O=C(Nc1ccc(-n2nncc2-c2ccco2)cc1)c1ccc(F)cc1", "AC50": "0.708 µM (active)"}
{"smiles": "O=C1C=C(c2cccs2)CC(c2cccs2)C1n1cnc([N+](=O)[O-])c1", "note": "(stereo not drawn)", "AC50": "inactive"}
{"smiles": "CN(Cc1ccco1)c1nc(-c2cccc(C#N)c2)nc2ccccc12", "AC50": "12.6 µM (active)"}
{"smiles": "CN(c1ccc(C(=O)NCC2CCCO2)cc1)S(=O)(=O)c1ccccc1", "note": "(stereo not drawn)", "AC50": "inactive"}
{"smiles": "COC(=O)Cn1c(C(=O)N2CCCC2)cc2c1C[C@H]1CN(C(=O)c3ccccc3)[C@@](Cc3ccc(F)cc3)(C(=O)OC)[C@@H]21", "AC50": "3.16 µM (active)"}
{"smiles": "CCOc1ccc(NC(=O)N2CCC(c3ccc(C)cc3)C2)cc1", "note": "(stereo not drawn)", "AC50": "inactive"}
